# The supplement of paper PMC3334620
# Over roughly 33,000 sequences, “E-score (-0.5 to 0.5)” has its median near -0.015; the highest 2% begin near 0.3. For the sample, the highest values were picked, then their nearest neighbours and some sequences at random.
# Target: T1, Abf1 (UniProt P14164)
# T1 sequence: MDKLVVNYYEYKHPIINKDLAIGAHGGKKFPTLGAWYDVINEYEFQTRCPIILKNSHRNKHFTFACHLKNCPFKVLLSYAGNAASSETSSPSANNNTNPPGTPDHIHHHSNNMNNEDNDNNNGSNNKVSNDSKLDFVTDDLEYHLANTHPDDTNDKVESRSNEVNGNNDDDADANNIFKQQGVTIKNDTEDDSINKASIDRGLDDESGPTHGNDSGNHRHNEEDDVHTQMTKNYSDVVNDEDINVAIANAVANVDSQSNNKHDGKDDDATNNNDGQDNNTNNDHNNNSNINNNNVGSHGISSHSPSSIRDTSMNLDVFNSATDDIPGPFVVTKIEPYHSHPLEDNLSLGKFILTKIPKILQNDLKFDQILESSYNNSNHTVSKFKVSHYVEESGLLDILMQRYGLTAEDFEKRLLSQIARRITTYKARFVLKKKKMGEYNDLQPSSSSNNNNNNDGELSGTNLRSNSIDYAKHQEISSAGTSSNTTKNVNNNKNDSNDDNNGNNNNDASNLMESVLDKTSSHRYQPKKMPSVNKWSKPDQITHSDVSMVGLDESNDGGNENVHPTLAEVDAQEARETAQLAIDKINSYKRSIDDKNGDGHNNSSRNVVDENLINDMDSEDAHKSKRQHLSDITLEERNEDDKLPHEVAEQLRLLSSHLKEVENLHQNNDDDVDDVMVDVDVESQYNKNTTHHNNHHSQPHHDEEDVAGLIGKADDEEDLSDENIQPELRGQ
# Test: PBM E-score (8-mer binding enrichment) (E-score (-0.5 to 0.5)); higher = stronger / more preferred TF binding
# Details: protein concentration: 200 nM; construct: GST-full length
# Protocol: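 Universal 'all 10-mer' protein binding microarrays (Agilent AMADID 015681) probed with GST-tagged S. cerevisiae TFs (full-length or DBD) made by in vitro transcription/translation (PURExpress), about 100-200 nM. Bound TF was detected with fluorescent anti-GST. Each ungapped 8-mer (which stands for itself and its reverse complement) is scored by the PBM enrichment score (E-score), a modified Wilcoxon-Mann-Whitney statistic from -0.5 to +0.5, computed with the Universal PBM Analysis Suite. Scale: above 0.35 generally sequence-specific binding.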
row,Sequence,PBM E-score
1,CCGTGCGA,0.354
2,GATCTTGC,0.0639
3,CGATAAAA,0.285
4,GGAGAGCA,-0.253
5,CAAGAACG,0.123
6,ACTGCACG,-0.0217
7,CGCAGATA,0.0501
8,ACCTGCGT,-0.045
9,TGATATCA,0.34
10,TGACGTCA,0.314
11,GGATGATA,0.31
12,CGCGTGAG,0.00035
13,TATCATGA,0.306
14,GCCCAAAA,-0.114
15,AAGGTTCT,-0.189
16,GTCACGAA,0.402
17,CGACATCC,0.121
18,ACGTACTA,0.188
19,AAAATCAG,0.193
20,GTCGTATA,0.402
21,CGAGTGAG,-0.011
22,TATCATCA,0.385
23,ATAGATCA,0.267
24,ATCATCAT,0.376
25,ACGTTTAA,0.245

row,Sequence,PBM E-score
1,ATGATCTA,0.297
2,TCGTAAGA,0.154
3,CTACAAAA,0.139
4,GCCTAGAC,-0.11
5,TATGATCA,0.309
6,AATCGCGA,0.176
7,CTCTTGTC,0.024
8,CCCAAAGG,-0.158
9,CCCCTGGA,-0.17
10,GGGACGAA,0.0455
11,AACTCTAT,-0.096
12,ACCGGACC,-0.113
13,ACGTGGAA,0.118
14,AACGTATA,0.1
15,AACTATAT,0.205
16,AAGATATG,0.283
17,CGTATACG,0.195
18,ACGGCGAG,0.111
19,AATAGTAC,0.132
20,GTACAAAA,0.344
21,GCAGACGA,0.174
22,CGTCGTAA,0.392
23,CCGTTTTA,0.203
24,CACGGACA,0.162
25,AAACGACG,0.238

row,Sequence,PBM E-score
1,CGCACGAG,0.156
2,ATCGTAGA,0.28
3,CATGGAGG,-0.286
4,ATACTGTA,0.0204
5,CGTACGAC,0.417
6,AGACGAAA,0.296
7,CCGCGACC,-0.0179
8,ACGAAAGG,0.276
9,CTGTGATA,0.201
10,AATGACCA,0.256
11,CGAAGGCA,-0.148
12,AATTTCGC,-0.0531
13,CTTTACCC,-0.141
14,GGATAAAA,0.158
15,ACGCTAGT,0.043
16,AATTATCC,0.0502
17,AAGTGAGG,-0.0213
18,TAGTTCAA,-0.0129
19,ACCTCTGG,-0.129
20,GCAAACGC,0.00943
21,CTGGGTAA,-0.0825
22,AGTGGATA,0.0619
23,CAGTGATC,0.366
24,AGGTACGA,0.0832
25,TACAGCTA,-0.41

row,Sequence,PBM E-score
1,ATCATGAA,0.121
2,ACTGATAT,0.108
3,AGGGTGAT,0.335
4,ATGACAGA,0.128
5,ACATGATG,0.119
6,CGTGTGAC,0.11
7,GGAGGAAA,-0.252
8,ATCGTAAG,0.108
9,AATGATGA,0.282
10,CCACGACA,0.0558
11,CTATCAAA,0.121
12,AGCCGGTA,-0.013
13,CATCGCGA,0.2
14,CAAACGAC,0.198
15,ACCATAGA,-0.0622
16,GAAATGAC,0.312
17,ATAGTGAT,0.436
18,CAGAGTTC,-0.228
19,TCATCAGA,0.094
20,CGTGCAAA,0.337
21,CCGAACCA,-0.231
22,ACGAAGGA,0.0584
23,CTACGACA,0.263
24,ATGTGAAG,0.164
25,ATCATAAA,0.303

row,Sequence,PBM E-score
1,TCGTTTAA,0.341
2,CGGAAGTA,-0.0352
3,GGTGCACA,-0.05
4,CCCTCGTA,0.126
5,TGATGACA,0.376
6,CAGTGACG,0.239
7,GACAGGAA,0.0498
8,ACGACCTG,0.0542
9,ACGACCAC,0.131
10,GGTACGAC,0.185
11,CACGCTCC,-0.00778
12,GCATGATA,0.268
13,AGTACTCA,-0.0128
14,AAATGATG,0.318
15,GCGAAAGA,-0.024
16,CCGCACGC,-0.186
17,CGTACGCC,0.155
18,ATGTGATG,0.0498
19,CGTAATAG,0.112
20,CCCGGAAC,-0.125
21,TGATGTAA,0.145
22,TACGAACA,0.351
23,GCCAGGCA,-0.186
24,GCTAGTAC,0.0984
25,ATATCACC,0.438

row,Sequence,PBM E-score
1,GCTCACTA,0.0163
2,GCGTGCAC,-0.0221
3,AATACGGC,0.32
4,GGTATTGA,0.00996
5,ACGGCGCG,0.324
6,GTAGATAC,0.0486
7,CTCACTCC,-0.0715
8,AGTCAGCC,-0.181
9,CCGTACTA,0.338
10,GACCGGCC,-0.229
11,CTAACCTC,-0.0908
12,AAGACAAC,0.0616
13,AATCGTCA,0.334
14,CGACGTGA,0.297
15,ACGATAAT,0.303
16,ACGACGTG,0.232
17,CGATCACC,0.0211
18,CCACTCTC,-0.22
19,CCTGATAA,0.1
20,GGTATATA,0.161
21,GACCAAAA,0.183
22,TAGGTCAA,0.0576
23,ACGTCAAT,0.116
24,CGCATTTC,-0.0669
25,AAATATGT,0.334

row,Sequence,PBM E-score
1,GATCGACC,-0.0655
2,CAAAATGA,0.275
3,CGTACATA,0.364
4,CACACGGA,0.0992
5,GATATCGC,0.341
6,CAACCAGG,-0.288
7,ACGACGGG,0.304
8,GCGAACAA,0.0737
9,ACATCTGA,-0.0545
10,GTGAAAAC,0.138
11,GATATCGA,0.271
12,ACGTGCAC,0.112
13,CGGAGTCA,-0.111
14,CGCAAAAG,-0.0748
15,AAGTGAGT,0.0964
16,GTCCGGTA,0.00344
17,ACCAAAAC,0.0329
18,CGACGAAC,0.168
19,AAGATCAC,0.325
20,TACCGTCA,0.262
21,GGGGCATA,-0.184
22,AGGTTTGA,-0.188
